Screens from PubChem.
PLK1 PBD block – qHTS for Inhibitors of PLK1-PDB (polo-like kinase 1 - polo-box domain): Primary Screen; hit rate 2.8% among 360,000; Plk1 PBD binding of FITC phosphopeptide, fluorescence polarization; Potency, µM, inactives show max response, negative = inhibition, hits mostly inhibitors; Serine/threonine-protein kinase PLK1 (Homo sapiens), P53350; AID 720504, 2013; note: potency is the fitted concentration of half-maximal effect; series mostly up to about 57 µM; % is set by controls: 0 for no effect and ±100 for the full control effect; nearly all actives have a fitted effect of over 65% in size
G9a block – qHTS Assay for Inhibitors of Histone Lysine Methyltransferase G9a | AID 504332, 2011 | hit rate 8.8% among 350,000 | Potency, µM (top dose mostly 102 µM), for inactives: at the highest dose activity, negative = inhibition, hits mostly inhibitors | G9a H3K9 monomethylation, AlphaScreen, 2 h | Histone-lysine N-methyltransferase EHMT2 (Homo sapiens), Q96KQ7; note: potency is the fitted concentration of half-maximal effect; % is set by controls: 0 for no effect and ±100 for the full control effect; nearly all actives have a fitted effect of over 75% in size
Target sequence (Q96KQ7 913-1193 limits assumed): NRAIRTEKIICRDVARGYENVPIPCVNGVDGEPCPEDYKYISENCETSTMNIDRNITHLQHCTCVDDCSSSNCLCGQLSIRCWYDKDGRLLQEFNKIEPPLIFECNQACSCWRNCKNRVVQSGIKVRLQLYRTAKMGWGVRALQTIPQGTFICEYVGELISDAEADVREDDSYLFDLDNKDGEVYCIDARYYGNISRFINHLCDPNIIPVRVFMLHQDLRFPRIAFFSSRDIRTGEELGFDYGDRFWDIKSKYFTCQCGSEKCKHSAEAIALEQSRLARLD
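Enzyme 20 nM + cpd, 15 min RT; add b-H3K9 pep 500 nM / SAM 20 uM; 2 h RT; anti-H3K9me1 Ab 0.5 ug/mL + SA donor / anti-rabbit acceptor beads 20 ug/mL each, 10 min; AlphaScreen read.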
JMJD2A Tudor – qHTS Assay for Inhibitors of JMJD2A-Tudor Domain; hit rate 4.4% among 390,000; Lysine-specific demethylase 4A (Homo sapiens), O75164; AID 504339, 2011; AlphaScreen JMJD2A-Tudor / H3K4me3 peptide binding; Potency, µM (highest dose often 114 µM), inactives show at the top dose activity change, negative = inhibition, usual class: inhibitors; note: potency is the fitted concentration of half-maximal effect; % is set by controls: 0 for no effect and ±100 for the full control effect; nearly all actives have a fitted effect of over 50% in size
BAZ2B inh – qHTS Assay for Inhibitors of BAZ2B; hit rate 4.4% among 360,000; AlphaScreen BAZ2B-H3K14Ac peptide displacement; Potency, µM (doses to about 114 µM), inactives show at the highest dose activity change, negative = inhibition, most hits filed as inhibitors; AID 504333, 2011; Bromodomain adjacent to zinc finger domain protein 2B (Homo sapiens), Q9UIF8; note: potency is the fitted concentration of half-maximal effect; % is set by controls: 0 for no effect and ±100 for the full control effect; nearly all actives have a fitted effect of over 60% in size
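AlphaScreen displacement of biotin-H3(5-23)K14Ac peptide (50 nM final) from BAZ2B (50 nM final) in PBS pH 7.4, 0.01% Tween-20; complex preformed 30 min RT, then compounds (top 110 uM) 30 min RT, beads 20 min dark.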
HP1b binding inh – HTS for Inhibitors of HP1-beta Chromodomain Interactions with Methylated Histone Tails. Potency, µM (series often up to 114 µM), for inactives: at the top dose activity change, negative = inhibition, hits mostly inhibitors. Chromobox protein homolog 1 (Homo sapiens), P83916. AlphaScreen HP1-beta / biotin-H3K9me3 peptide binding. AID 540317, 2011. hit rate 0.56% among 390,000; note: potency is the fitted concentration of half-maximal effect; nearly all actives have a fitted effect of over 70% in size
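AlphaScreen: HP1-beta (50 nM) preformed 30 min with biotin-H3(1-18)K9me3 peptide (50 nM) in PBS pH 7.4, 0.01% Tween-20. Compound added for 30 min at RT, then streptavidin donor/nickel chelate acceptor beads (10 ug/mL) for 30 min.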
PI5P4Ka inh – qHTS for Inhibitors of phosphatidylinositol 5-phosphate 4-kinase (PI5P4K). PI5P4Kalpha enzyme, ADP-Glo luminescence, 60 min; stronger effect = lower value. Phosphatidylinositol 5-phosphate 4-kinase type-2 alpha (Homo sapiens), P48426. hit rate 1.2% among 330,000. max response, %; active = max response of -50% or lower; inconclusive = between -30% and -50%; inactive = -30% or higher; note: value at the top dose of about 77 µM; % is set by controls: 0 for no effect and ±100 for the full control effect
Target sequence (P48426 whole entry, looked up): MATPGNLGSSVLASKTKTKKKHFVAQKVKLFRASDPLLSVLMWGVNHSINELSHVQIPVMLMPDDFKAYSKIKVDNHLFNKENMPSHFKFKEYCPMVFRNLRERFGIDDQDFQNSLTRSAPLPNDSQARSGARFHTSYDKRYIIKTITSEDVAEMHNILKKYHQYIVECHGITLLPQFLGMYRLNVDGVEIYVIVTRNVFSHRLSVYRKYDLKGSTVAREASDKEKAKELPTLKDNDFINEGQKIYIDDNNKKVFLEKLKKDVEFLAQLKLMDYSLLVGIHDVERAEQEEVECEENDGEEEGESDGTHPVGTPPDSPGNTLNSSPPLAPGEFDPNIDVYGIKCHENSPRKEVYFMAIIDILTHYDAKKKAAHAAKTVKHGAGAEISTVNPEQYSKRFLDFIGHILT
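Luminescence from ADP-Glo served as readout of PI5P4Kalpha activity in a qHTS format. Reaction: enzyme, substrate, compound, ATP at 5 microM final, 60 min at RT.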
* hit, by the source's call; ? = inconclusive; / = no result given; [ ] = another dose, or the depositor's remark. Rows were chosen to be rich in hits. Some 12% of all compounds tested hit in one or more screens of this group. Unless noted, calls come from the whole dose curve; as a rule, active = well fitted curve in the direction sought with a large enough effect; inconclusive = small, poorly fitted or top-dose-only effect, or another doubt; inactive = no such curve, though single readings can be large; an effect the other way counts as inactive or inconclusive.

SMILES	PLK1 PBD block	G9a block	JMJD2A Tudor	BAZ2B inh	HP1b binding inh	PI5P4Ka inh
CCO/N=C1\C(=O)N(c2ccccc2)c2ccccc21	-3%	-7%	-17%	-18%	-1%	0
O=[N+]([O-])c1ccc(Sc2ccccn2)nc1	-6%	45µM*	-14%	-11%	33%	2
COc1cc(Cl)c(C)cc1NC(=O)CSCC#N	-24%	6%[59 µM]	0%	-3%	46%	/
Cc1nc(C)n(CCNS(=O)(=O)c2ccc(C)c(C)c2)n1	-3%	10%	-7%	2%	1%	0
O=C(Nc1ccc(-c2nc3ccccc3[nH]2)cc1)c1ccccc1NS(=O)(=O)c1ccc(F)cc1	27µM*	16%[59 µM]	-20%	-5%	28%	?
COc1ccc(C(=O)CSc2nc(C)cc(=O)[nH]2)cc1	-18%	25µM*	-1%	4%	24%	-8
CC(=O)c1c(C)[nH]c(C(=O)Nc2ccc(N3CCCCCC3)cc2)c1C	7%	/	/	/	/	-2
CC(C)CCN1CN(S(=O)(=O)c2cccs2)c2nc3ccccc3nc21	-11%	16µM*	-4%	1%	23%	10
O=C(CSc1cccc[n+]1[O-])Nc1ccc2c(c1)OCO2	-2%	50µM*	-6%	-12%	48%	4
O=C(O)C1Cc2ccccc2CN1C(=O)CSc1nnc2ccccn12 (stereo not drawn)	-17%	50µM*	-21%	/	-5%	-3
COc1cc(/C=N/NC(=O)c2ccc(-n3cccc3)cc2)ccc1O	-12%	79µM*	?	?	-34%	?
O=C(CSc1nnc2c3ccccc3c3ccccc3c2n1)Nc1ccccc1F	4%	/	-22%	56µM*	-11%	?
CCCCCc1cc(=O)oc2c(C(CCN3CCCC(C)C3)c3ccc4c(c3)OCO4)c(OC)cc(OC)c12 (stereo not drawn)	-1%	?	?	32µM*	-7%	-5
OCC(O)C(O)C(O)CO (stereo not drawn)	/	-12%[2.33 µM]	/	/	/	/
Cn1c(=O)c2c(c3ccccc31)OC(=O)CC2c1cccc(F)c1 (stereo not drawn)	/	4%[59 µM]	-3%	-4%	36%	/
Cc1noc(C)c1-c1ccc(C(=O)NCc2cccs2)c2occc12	-3%	/	/	/	/	0
COc1cccc(OC)c1C(=O)NCCc1ccccc1	-3%	/	6%	/	41%	-6
CCNc1ncc2nc(C)c(=O)n(C3CC3)c2n1	/	9%[0.501 µM]	/	/	/	/
CCOC(=O)C1CCCN(C(=O)c2ccc3c(c2)N(Cc2ccccc2F)C(=O)c2ccccc2S3=O)C1 (stereo not drawn)	/	-4%[59 µM]	-24%	-18%	5%	/
COc1ccc(NC(=O)c2cccc(F)c2)cc1Cl	-3%	21%	-1%	-6%	21%	2
O=C(CSc1nc2ncc(Br)cc2[nH]1)c1ccc([N+](=O)[O-])cc1	-16%	14µM*	?	?	?	-18
CCOc1ccc(C(c2c(O)nc(SC)n(C)c2=O)c2c(O)nc(SC)n(C)c2=O)cc1	12µM*	11µM*	-16%	-5%	45%	-12
CN1/C(=C\C(=S)NC(=O)c2ccc([N+](=O)[O-])cc2)C(C)(C)c2ccccc21	-5%	45µM*	50µM*	?	?	5
O=C(CSc1nnc(-c2ccncc2)n1-c1ccccc1)N1CCN(c2ccc(Cl)cc2)CC1	1%	28µM*	-8%	3%	-3%	3
Cc1ccc(-c2nnn(CC(=O)N(c3ccccc3)C(C(=O)NC(C)(C)C)c3cccs3)n2)o1 (stereo not drawn)	-17%	1%[59 µM]	-8%	6%	5%	1
SMILES	PLK1 PBD block	G9a block	JMJD2A Tudor	BAZ2B inh	HP1b binding inh	PI5P4Ka inh
COC(=O)c1cn(NC(=O)c2cnccn2)c(=O)c2ccccc12	4%	?	11µM*	7.1µM*	21%	2
Cc1cn([C@H]2C[C@H](O)[C@@H](CNCc3cccn3-c3ccncc3)O2)c(=O)[nH]c1=O	1.1µM*	/	/	/	/	-5
COCCn1c(C)cc(C(=O)CSc2nncn2-c2ccccc2)c1C	-6%	50µM*	-20%	-33%	14%	/
Cc1cc(C)c(OCC(O)CN2CCN(c3ccccn3)CC2)c(C)c1 (stereo not drawn)	0%	?	1%	56µM*	29%	-2
Fc1ccc(-c2n[nH]c(=S)n2/N=C/c2c[nH]c3ccccc23)cc1	-6%	1.8µM*	?	8%	20%	10
Cc1cc(C)c2nc(-c3ccccn3)cc(C(=O)Nc3ccc(S(=O)(=O)Nc4cc(C)on4)cc3)c2c1	21µM*	-9%[0.501 µM]	50µM*	50µM*	-8%	/
COc1ccc2[nH]c(C)c(CCNC(=S)Nc3cc(C)ccc3C)c2c1	-10%	14%	-21%	2%	32%	-5
O=C(c1ccc(F)cc1F)N(Cc1ccccn1)Cc1ccco1	-5%	22µM*	?	?	23%	/
COCCCn1c(Cc2csc(Nc3cccc(Cl)c3)n2)nnc1SCC(=O)OC	-16%	28µM*	56µM*	?	-7%	/
C=C1CC(Cn2cc(Br)c(=O)[nH]c2=O)(c2ccc(-c3ccccc3)cc2)OC1=O (stereo not drawn)	24µM*	/	-22%	/	18%	-20
NC(C(=O)O)c1cccc(O)c1 (stereo not drawn)	/	43%[59 µM]	/	/	/	/
O=C(CNC(=O)c1sc2ccccc2c1Cl)NCc1ccccc1	3%	16%	-7%	-17%	28%	-5
C#CCOCCOCCOCCNc1nc(N2CCN(C(=O)[C@H](CCC(=O)O)n3cc(C(N)Cc4ccc(O)cc4)nn3)CC2)nc(N2CCN(C(=O)[C@H](CCC(=O)O)n3cc(C(N)[C@H](C)CC)nn3)CC2)n1 (stereo partly drawn)	0%	-127%[59 µM]	25µM*	40µM*	21%	2
CCCOC(=O)c1cccc(NC(=O)c2c(-c3ccccc3Cl)noc2C)c1	/	0%[59 µM]	12%	11%	33%	/
O=C(c1ccncc1)N1N=C(c2ccc(Cl)cc2)CC1c1ccccc1O (stereo not drawn)	3%	20µM*	?	?	-11%	-12
COc1ccc(CC(=O)Oc2ccc(C)cc2Br)cc1OC	-2%	-23%	22%	50µM*	?	16
C[C@@H]1[C@H](O)[C@@H](C)/C=C/C=C/C=C/C=C/C=C/C=C/C=C/[C@H](O[C@@H]2O[C@H](C)[C@@H](O)[C@H](N)[C@@H]2O)C[C@@H]2O[C@](O)(C[C@@H](O)C[C@@H](O)[C@H](O)CC[C@@H](O)C[C@@H](O)CC(=O)O[C@H]1C)C[C@H](O)[C@H]2C(=O)O	/	-1%[59 µM]	/	/	/	/
Fc1cccc(CN2CCCCCCC2)c1	4%	13µM*	2µM*	?	?	/
